The whole screen tested about 340,000 compounds, of which about 1,000 (0.29%) were called active. Cut-off read from the data, not from the text of the source: inconclusive = inhibition above about 29% without an active follow-up result; inactive = below that. These entries were drawn from the full list. Measured potencies and affinities stand elsewhere.
Biological target: Genome polyprotein (Dengue virus type 2 (strain 16681-PDK53)) (UniProt P29991)
Test: Dengue-2 NS5 methyltransferase inhibitors, primary screen, biochemical, confirmation dose response (AID 588689)
Conditions: Dengue-2 NS5 methyltransferase capping enzyme assay, at 25 µM, stronger effect = higher value
[1] = measured here: pilot screen replicate inhibition

## CCCOc1ccc(NC(=O)CC2C(=O)N(CC)C(=S)N2Cc2cccs2)cc1 (stereo not given)
  inhibition: -2.45% (inactive)

## C/C(=C\c1cccc(Cl)c1)C(=O)c1c(C)cc(C)[nH]c1=O
  inhibition: 0.68% (inactive)

## COc1ccc(S(=O)(=O)N2CCN(c3ccccc3)CC2)cc1
  inhibition: -2.22% (inactive)

## Cc1cccc(N2CCN(c3nc(C)cc(C)c3C#N)CC2C)c1 (stereo not given)
  inhibition: -4.66% (inactive)

## CCOc1ccc(/C=C2/SC(=S)N(C(C(=O)O)c3ccccc3)C2=O)cc1OCC (stereo not given)
  inhibition: 22.1% (inactive)

## CCOc1ccc(/C=C2\SC(=S)N(C(C(=O)O)c3ccccc3)C2=O)cc1OC (stereo not given)
  inhibition: 16.8% (inactive)

## COc1ccc(/C=C2\SC(=S)N(C(C(=O)O)c3ccccc3)C2=O)c(OC)c1 (stereo not given)
  inhibition: -11.9% (inactive)

## COc1cccc(/C=C2\SC(=S)N(N3CCOCC3)C2=O)c1OC
  inhibition: -5.48% (inactive)

## COc1ccc(OC)c(/C=C2\SC(=S)N(C(C(=O)O)c3ccccc3)C2=O)c1 (stereo not given)
  inhibition: -26.1% (inactive)

## COc1cccc(/C=C2\SC(=S)N(c3cccnc3)C2=O)c1OC
  inhibition: 6.89% (inactive)

## O=C(O)C(c1ccccc1)N1C(=O)/C(=C\c2ccc(-c3ccccc3Cl)o2)SC1=S (stereo not given)
  inhibition: 12.4% (inactive)

## O=C1/C(=C/c2cccs2)SC(=S)N1c1ccccc1
  inhibition: -4.85% (inactive)

## CC1(C(=O)N2CCN(c3ccc([N+](=O)[O-])cc3)CC2)CC1(Cl)Cl (stereo not given)
  inhibition: -2.36% (inactive)

## CN(CC(=O)Nc1ccc(F)cc1)C(=O)CSc1nccn1C
  inhibition: 7.2% (inactive)

## Cn1nc(C(=O)NCc2cccc(Cl)c2)c2c1-c1ccccc1S(=O)(=O)C2
  inhibition: 5.32% (inactive)

## COc1cccc(C(=S)N2CCOCC2)c1OS(=O)(=O)c1ccc(Cl)cc1
  inhibition: 1.61% (inactive)

## CC(C)Cc1ccc(C(C)NC(=O)Cc2ccc(S(=O)(=O)N3CCOCC3)s2)cc1 (stereo not given)
  inhibition: -1.45% (inactive)

## O=C(Nc1ccccc1[N+](=O)[O-])c1cccc(N2C(=O)CCC2=O)c1
  inhibition: -7.81% (inactive)

## O=C(O)c1cnc(-c2ccccc2)nc1C(F)(F)F
  inhibition: -8.19% (inactive)

## COC(=O)Nc1nc(-c2ccccc2)c(C(=O)c2ccccc2)s1
  inhibition: -4.12% (inactive)

## COc1cccc(-c2ccc3ncnc(NCc4cccc(C)c4)c3c2)c1
  inhibition: -0.8% (inactive)

## COc1ccc(CNC(=O)/C=C/c2cc3c(cc2Br)OCO3)cc1
  inhibition: -8.34% (inactive)

## COc1cc(/C=C2\OC(=O)c3c(OC)cccc32)ccc1O
  inhibition: -20.1% (inactive)

## COc1cc(C(=O)O)c2c(c1C)OC(=O)c1c(C)cc(O)c(C=O)c1O2
  inhibition: 0.72% (inactive)

## O=C(O)C1C2CCC(O2)C1C(=O)Nc1ccc(Br)cc1F (stereo not given)
  inhibition: -6.36% (inactive)

## C=CCC[C@@H](Cc1ccc(F)cc1)C(=O)OC[C@@H](Cc1ccccc1)NC(=O)[C@@H](CC=C)CC(=O)N[C@@H](CO)Cc1ccccc1
  inhibition: -4.81% (inactive)

## CC(C)CSC1=NSC2=NC(=O)/C(=C\c3cccs3)C(=N)N12
  inhibition: 24.3% (inactive)

## N=C1/C(=C/c2cccs2)C(=O)N=C2SN=C(SCc3ccccc3)N12
  inhibition: -11.6% (inactive)

## CCCCCCCCCCNC(=O)CCn1[nH]c(=O)c2ccccc2c1=O
  inhibition: -4.1% (inactive)

## Cc1cccc(C)c1OCCn1nnc2ccccc21
  inhibition: 1.31% (inactive)
[1]
  inhibition: -3.03%

## COc1cc(/C=C2\C(=O)N(CCC#N)N=C2C)ccc1OCC(=O)Nc1ccccc1
  inhibition: 27.7% (inactive)

## COc1cc(/C=C2/C(=O)N(c3cccc(Br)c3)N=C2C)cc(OC)c1O
  inhibition: -25.2% (inactive)

## COc1ccc(/C=C2\N=C(C)N(c3ccc(C(=O)O)cc3)C2=O)cc1OC
  inhibition: -13.8% (inactive)

## COc1cc(/C=C2/C(=O)N(c3ccc(C(=O)O)cc3)N=C2C)cc(OC)c1O
  inhibition: -28.1% (inactive)

## Cc1ccccc1NC(=O)Cn1nnc(S(=O)(=O)c2ccc(C(C)(C)C)cc2)c1N
  inhibition: -3.62% (inactive)

## NC(=O)N/N=C/c1ccc(-c2cccc(C(F)(F)F)c2)o1
  inhibition: -7.73% (inactive)

## Fc1cccc(/C=C2\CCCC3=C2NC(=S)NC3c2cccc(F)c2)c1 (stereo not given)
  inhibition: 3.88% (inactive)

## Cc1ccc(SC2=C(Sc3ccc(C)cc3)C(=O)c3ccccc3C2=O)cc1
  inhibition: 22.2% (inactive)

## COC1=C(Nc2ccc(C)cc2)C(=O)c2ccccc2C1=O
  inhibition: 1.28% (inactive)

## COc1ccc(CN2CC(C(=O)NCCN3CCOCC3)CC2=O)cc1 (stereo not given)
  inhibition: 0.54% (inactive)

## O=C(CN1C(=O)COc2ccc(Cl)cc21)N1CCc2ccccc21
  inhibition: -2.43% (inactive)

## Cc1cc(C)n(-c2nc3ccccc3c(=O)n2OCC#N)n1
  inhibition: -1.94% (inactive)

## CC(=O)Oc1ccc(N(C(C)=O)S(=O)(=O)c2ccccc2)c2ccccc12
  inhibition: 6.04% (inactive)

## CC(=O)Oc1ccc(N(C(C)=O)S(=O)(=O)c2ccc(C)cc2)c2ccccc12
  inhibition: -8.55% (inactive)

## O=C(NCCCn1ccnc1)c1ccc(Cl)s1
  inhibition: -4.6% (inactive)

## O=S(=O)(Nc1ccc(N=Nc2ccc(O)c3ccccc23)cc1)c1ccccc1
  inhibition: 6.54% (inactive)

## O=S(=O)(O)c1ccc(N=Nc2ccccc2)cc1
  inhibition: -9.54% (inactive)

## O=C(C[n+]1ccc(C(=O)c2ccccc2)cc1)Nc1ccccc1OC(F)F
  inhibition: -15.9% (inactive)

## O=P(C(=S)Nc1ccccc1Cl)(c1ccccc1)c1ccccc1
  inhibition: -1.15% (inactive)

## O=C(Nc1ccccc1)c1ccccc1NS(=O)(=O)c1ccc(Cl)s1
  inhibition: 10.3% (inactive)

## Cc1ccc(NC(=O)c2ccccc2NS(=O)(=O)c2ccc(Cl)s2)cc1
  inhibition: -0.66% (inactive)

## COC(=O)[C@]1(C)N[C@H](CN(C)S(=O)(=O)c2ccc(OC)cc2)[C@@H]2C(=O)N(C)C(=O)[C@@H]21
  inhibition: -4.63% (inactive)
[1]
  inhibition: -0.915%

## Cc1ccc(S(=O)(=O)N2CCOCC2)cc1C(=O)NC1CCCC(C)C1C (stereo not given)
  inhibition: 1.47% (inactive)

## CCCC1=C([O-])C2N=CC=CC2=[N+](c2ccccn2)C1=O (stereo not given)
  inhibition: -1.93% (inactive)

## COC(=O)C1OC2(OC1C(=O)OC)c1ccccc1-c1ccccc12 (stereo not given)
  inhibition: -6.04% (inactive)

## O=C1c2ccccc2C(O)N1c1ccc(Cl)cc1 (stereo not given)
  inhibition: -2.08% (inactive)

## CC(C)(Oc1ccc(Cl)cc1)C(=O)NC1CCSC1=O (stereo not given)
  inhibition: -4.81% (inactive)

## CCOC(=O)N1CCC(NC(=S)Nc2ccc3nc(N4CCN(CC)CC4)cc(C)c3c2)CC1
  inhibition: -6.96% (inactive)

## COc1ccc(-c2cc(C(=O)NCCN3CCOCC3)c3ccccc3n2)c(OC)c1
  inhibition: -2.05% (inactive)

## Cc1cccc(N(CC(=O)O)CC(=O)O)c1
  inhibition: 0.96% (inactive)

## CSC(=CC(=O)c1ccccc1)SC
  inhibition: -2.05% (inactive)

## COc1cccc(C(=O)C(C#N)=C(SC)SC)c1
  inhibition: 12.4% (inactive)

## Cc1c(C(=O)Nc2cccc([N+](=O)[O-])c2)sc2ncn(CC(=O)N3CCOCC3)c(=O)c12
  inhibition: -4.39% (inactive)

## Cc1nc2ccc(Br)cc2c(-c2ccccc2)c1C(=O)O
  inhibition: 1.96% (inactive)

## Cc1cccc(Nc2nnc(SCC(=O)NC3CCCc4ccccc43)s2)c1C (stereo not given)
  inhibition: -1.45% (inactive)

## CSc1ccc(-c2sc(Nc3ccccc3)n[n+]2-c2ccccc2)cc1
  inhibition: -11.6% (inactive)

## CC(=O)Nc1ccc(-c2sc(Nc3cccc4ccccc34)n[n+]2-c2ccccc2)cc1
  inhibition: -7.03% (inactive)

## CCOC(=O)c1cnc2c(C)c(Cl)ccc2c1N1CCN(CC)CC1
  inhibition: -10.3% (inactive)

## Cc1[nH]c2ccccc2c1-c1nc2ccccc2[nH]c1=O
  inhibition: -8.14% (inactive)

## Cc1[nH]c2ccccc2c1-c1nc2ccccc2[nH]1
  inhibition: -3.22% (inactive)

## COc1ccc(S(=O)(=O)NC2CCCC2)cc1C(N)=O
  inhibition: -1.94% (inactive)

## O=c1cc(O)c2ccc(O)cc2o1
  inhibition: 0% (inactive)

## [O-][n+]1c2ccccc2[n+]([O-])c2cc(O)ccc21
  inhibition: 37.8% (inactive)

## COc1ccc(C(=O)OCCNC(=O)c2ccncc2)cc1OC
  inhibition: -5.77% (inactive)

## CCOC(=O)c1ccccc1NC(=O)c1n[nH]c(=O)c2ccccc12
  inhibition: 0% (inactive)

## COc1cccc(N2CCN(C(=O)c3c(C)nn(-c4ccccc4)c3C)CC2)c1
  inhibition: -1.48% (inactive)

## COc1ccc(C(=O)NC2CCCc3c2cnn3-c2ccc(C)c(C)c2)c(OC)c1OC (stereo not given)
  inhibition: -2.67% (inactive)

## O=C1CC(Sc2ncccc2C(=O)O)C(=O)N1 (stereo not given)
  inhibition: 6.1% (inactive)

## CC1=NN(c2ccccc2)C(=O)C1C(=S)SC1CC(=O)NC1=O (stereo not given)
  inhibition: 26.3% (inactive)

## O=C(COC(=O)c1ccc(Br)o1)NC1CCCc2ccccc21 (stereo not given)
  inhibition: -3.71% (inactive)

## CC(C)NS(=O)(=O)c1ccc(OCC(=O)NCc2ccco2)cc1
  inhibition: -2.21% (inactive)

## Cc1nc2ccc([N+](=O)[O-])cc2nc1C
  inhibition: -4.51% (inactive)

## O=c1c2c([N+](=O)[O-])cc([N+](=O)[O-])cc2nc2ccccn12
  inhibition: 0% (inactive)

## Cc1ccc2nc(C)c(C(=O)N/N=C/c3ccccc3[N+](=O)[O-])cc2c1
  inhibition: -1.3% (inactive)

## O=[N+]([O-])c1cnc2ccccc2c1
  inhibition: 3.89% (inactive)

## COc1cc(Cl)cc(NC(=O)CCN2CCN(C)CC2)c1
  inhibition: -1.61% (inactive)

## O=C(NCCc1cccnc1)C1CCC(=O)N(CCc2cccc(F)c2)C1 (stereo not given)
  inhibition: -9.31% (inactive)

## Cc1ccccc1C(=O)Nc1c2c(nn1C(C)(C)C)CS(=O)(=O)C2
  inhibition: -5.2% (inactive)

## C=C1C(=O)O[C@H]2C[C@H]1[C@@H](OC(C)=O)C/C(C)=C/CC/C(C)=C\CC[C@]2(C)O
  inhibition: -22.5% (inactive)
[1]
  inhibition: -2.46%

## CC(=O)C12CCCCC1CC1C3CC(C)C4(O)CC(=O)CCC4(C)C3CCC12C (stereo not given)
  inhibition: -1.3% (inactive)

## O=C(c1ccccc1NS(=O)(=O)c1ccccc1[N+](=O)[O-])N1CCCC1
  inhibition: 5.25% (inactive)

## O=C(c1ccccc1NS(=O)(=O)c1ccccc1[N+](=O)[O-])N1CCOCC1
  inhibition: -3.61% (inactive)
